Measured values from PubChem BioAssay (NCATS).
Results filed as inconclusive are left out. A call without a number means that no potency is given here. Activity calls are given as the source filed them. The call rests on the fitted dose curve; in most records, active means well fitted cell-killing curve with a large enough effect; inconclusive means small, poorly fitted or top-dose-only effect, or effect the other way; inactive means no such curve, though single readings can be large or run the other way.

Assay: Quantitative highthroughput screen to assess conditional lethalithy of NOMO1 cells grown in Human Plasma-Like Medium with dialyzed fetal bovine serum (HPLM+ds) (AID 1963878); further: nearly all actives have a fitted effect of over 35% in size
Settings: NOMO1 AML cells in HPLM+ds, CellTiter-Glo viability, 48 h; series mostly up to 45.8 µM
Excerpt: Assay Provider: Jason Cantor Ph.D.
Department of Biochemistry
University of Wisconsin-Madison, Madison, WI, USA
Chemical screening studies have identified drug sensitivities across hundreds of cancer cell lines but most putative therapeutics fail to translate. Discovery and development of drug candidates in models that more accurately reflect nutrient levels in human blood is a major challenge. Here we performed high-throughput screens in conventional versus Human Plasma-Like Medium (HPLM) to identify compounds that were "missed" when screening using the artificial culture condition. Sets of conditional anticancer compounds spanned phases of clinical development and included non-oncology drugs were assessed. […] We also traced conditional phenotypes for several chemotherapeutics to availability of HPLM-specific metabolites and confirmed others for compounds whose reported targets are encoded by nonessential genes. Our findings establish generalizable strategies for exploiting conditional lethality in HPLM to reveal therapeutic candidates and mechanisms of action in cancer cells.
Described herein are the results of each viability screens against three cell lines: NOMO1 (an acute myeloid leukemia cell line); P12-Ichikawa (a T-cell acute lymphoblastic leukemia); and SEM (a B-cell ALL). Each assay was screened using 3 different cell culture media: homemade human plasma-Like medium with 10% dialyzed fetal bovine serum (HPLM+ds); RPMI1640 with 10% untreated FBS and 5mM glucose (RPMI+s); and RPMI1640 with 10% dialyzed fetal bovine serum and 5 mM glucose (RPMI+ds).
PROTOCOL TABLE (as described by Inglese J, Shamu CE and Guy RK. 2007)
SEQUENCE No. (e.g., 1, 2, 3, etc.); […] (e.g., Cells, Incubation, Reagent, etc.); VALUE and DESCRIPTION.
1; Cells; 5 uL; white, solid bottom 1536-well Greiner assay plate.
2; Compounds; 23 nL; Kalypsis pin tool (Wako USA) equipped with a 1536-well pin head to transfer to the assay plates.
3; Incubation; 48 hours; 37C incubation.
4; Reagent; 3 uL; CellTiter Glo (Promega).
5; Incubation; 5 min, room temperature
6; Detection; Luminescence, Viewlux PerkinElmer.
NOTES (numbers refer to Sequence numbers above)
1. Briefly, 5 ul of cell reagent was dispensed using a Multidrop Combi Dispenser. The NOMO1 and SEM cells were plated at 500 cells/well and the P12-Ichikawa line at 1000 cells/well.
2. After seeding the cells, 23 nL of MIPE 4.1 library compounds (in DMSO) were added to each plate using a Kalypsys 1536 Pintool dispenser. Bortezomib at final concentration of […] and DMSO were added to each plate as positive and negative controls respectively. For each screen, MIPE 4.1 compounds were added over an eleven-point concentration range […] in 3-fold dilutions.
3. Each plate was covered with a stainless steel gasketed lid to prevent evaporation and incubated for 48 hour at 37C, 95% relative humidity, and 5% CO2.
4-5. Three microliter CellTilter-GloTM luminescent substrate mix (Promega) reagent was added to the assay plate and incubated at room temperature for 5 min.
6. The luminescence signal was measured using a ViewLux (PerkinElmer) multiplate reader with a 2 second exposure time per plate. Data for each compound were normalized as percent viability such that measurements for DMSO and the empty well controls in each plate were defined as 100% and 0%, respectively.
Potency means the concentration at half of the fitted maximal effect.

| SMILES | Potency |
| --- | --- |
| CN1CCN(Cc2ccc(NC(=O)Nc3ccc(Oc4cc(NC(=O)C5CC5)ncn4)cc3)cc2C(F)(F)F)CC1 | 0.372 µM (active) |
| CC(=O)O[C@H]1C[C@@H]2CC[C@H]3[C@H]4C[C@H]([N+]5(C)CCCCC5)[C@@H](OC(C)=O)[C@@]4(C)CC[C@@H]3[C@@]2(C)C[C@H]1N1CCCCC1 | inactive |
| CC(C)(C)c1cnc(CSc2cnc(NC(=O)C3CCNCC3)s2)o1 | 0.59 µM (active) |
| CC(C)C[C@@H](N)[C@H](O)C(=O)N[C@H](C(=O)N[C@H](C(=O)N[C@@H](CC(=O)O)C(=O)O)C(C)C)C(C)C | inactive |
| O=C1NC(=O)C(=Cc2cccc(C(F)(F)F)c2)S1 | inactive |
| CC[C@H](C)C(=O)O[C@H]1C[C@H](O)C=C2C=C[C@H](C)[C@H](CC[C@@H](O)C[C@@H](O)CC(=O)O)[C@H]21 | inactive |
| CCOc1cc(N)c(Cl)cc1C(=O)NCC1CN(Cc2ccc(F)cc2)CCO1 (stereo not given) | inactive |
| Cc1cccc(Nc2nc(N[C@@H]3CCCC[C@H]3N)ncc2C(N)=O)c1 | 0.935 µM (active) |
| COc1cc2c(Nc3ccc(Cl)c(Cl)c3F)ncnc2cc1OCC1C[C@@H]2CN(C)C[C@H]2C1 | 4.18 µM (active) |
| CC1(C)Cc2c(-c3ccccc3)c(-c3ccc(Cl)cc3)c(CC(=O)O)n2C1 | inactive |
| Cc1cnc(Nc2cccc(CN3CCOCC3)c2)nc1Nc1cccc(S(=O)(=O)NC(C)(C)C)c1 | inactive |
| COc1cc2c(cc1OC)[C@@H]1C(=O)c3ccc4c(c3O[C@@H]1CO2)C=CC(C)(C)O4 | 20.9 µM (active) |
| Cc1ccnc(NS(=O)(=O)c2ccc(NC(=O)Nc3ccc(S(=O)(=O)Nc4nccc(C)n4)cc3)cc2)n1 | 0.118 µM (active) |
| C[C@@H]1C[C@H]2[C@@H]3CCC4=CC(=O)C=C[C@]4(C)[C@@]3(Cl)[C@@H](O)C[C@]2(C)[C@@]1(OC(=O)c1ccco1)C(=O)CCl | 1.18 µM (active) |
| CN1c2cc(O)c(N=NC(N)=O)cc2CC1S(=O)(=O)O (stereo not given) | inactive |
| O=c1ccn([C@@H]2O[C@H](CO)[C@H](O)[C@@H]2F)c(=O)[nH]1 | inactive |
| Cn1cc(C=CC(=O)c2cccc(F)c2)cc1C=CC(=O)NO | inactive |
| Cn1cnc2c1c(=O)[nH]c(=O)n2C | 20.9 µM (active) |
| Clc1ccc(C(Cn2ccnc2)OCc2ccsc2Cl)c(Cl)c1 (stereo not given) | inactive |
| COCCCOc1ccnc(CS(=O)c2nc3ccccc3[nH]2)c1C (stereo not given) | inactive |

| SMILES | Potency |
| --- | --- |
| Cc1c(-c2ccnn2C)cc(C(=O)NCc2ccc(S(C)(=O)=O)cn2)c(=O)n1-c1cccc(C(F)(F)F)c1 | inactive |
| COc1ncnc(NS(=O)(=O)c2ccc(N)cc2)c1OC | 2.35 µM (active) |
| C[C@@H](CN1CC(=O)NC(=O)C1)N1CC(=O)NC(=O)C1 | 0.148 µM (active) |
| CCCCCCCc1ccc(CCc2cccc(O)c2C(=O)O)cc1 | inactive |
| CCOC(=O)C1=C[C@@H](OC(CC)CC)[C@H](NC(C)=O)[C@@H](N)C1 | inactive |
| O=c1oc2cc(O)ccc2s1 | inactive |
| CC(O)(C#Cc1ccc2c(c1)N(c1nc(N)ncc1Cl)CC2)c1nccs1 (stereo not given) | inactive |
| O=C(Nc1nc2cccc(-c3ccc(CN4CCS(=O)(=O)CC4)cc3)n2n1)C1CC1 | 23.5 µM (active) |
| Nc1ccccc1NC(=O)c1ccc(CNC(=O)OCc2cccnc2)cc1 | 1.32 µM (active) |
| CCC(C)(Oc1ccc(C2(c3ccc(OC(C)(CC)C(=O)O)cc3)CCCCC2)cc1)C(=O)O (stereo not given) | inactive |
| COc1cccc(N(C)C(=S)Oc2ccc3c(c2)CCCC3)n1 | inactive |
| CCC(=O)OCC(=O)[C@@]1(OC(=O)CC)[C@@H](C)C[C@@H]2[C@H]3CCC4=CC(=O)C=C[C@]4(C)[C@@]3(F)[C@@H](O)C[C@@]21C | 1.66 µM (active) |
| Cn1c(=O)c2c(ncn2CC(O)CO)n(C)c1=O (stereo not given) | inactive |
| Cn1c2cc(S(C)=O)sc2c2cnn(Cc3cccc(N)c3)c(=O)c21 (stereo not given) | inactive |
| CNC(=O)c1cc(Oc2ccc(NC(=O)Nc3cc(C(C)(C)C)nn3-c3ccc4ncccc4c3)c(F)c2)ccn1 | inactive |
| Cc1cn(CCN2CCN(c3ccccc3-c3cc(C#N)cc(C(=O)NCCCN4CCCC4)c3)CC2)c2ccccc12 | 8.31 µM (active) |
| Cc1ccccc1N1C(=O)c2cc(S(N)(=O)=O)c(Cl)cc2NC1C (stereo not given) | inactive |
| CN(C)c1ccc(C2Nc3ccc4ccccc4c3C3=C2C(=O)CC(C)(C)C3)cc1Br (stereo not given) | inactive |
| C[C@H]1[C@H](O)O[C@@H]2O[C@@]3(C)CC[C@@H]4[C@H](C)CC[C@@H]1[C@@]24OO3 | 2.09 µM (active) |
| NC[C@H]1O[C@H](O[C@@H]2[C@@H](O)[C@@H](O[C@H]3O[C@H](CO)[C@@H](O)[C@H](N)[C@@H]3O)[C@H](N)C[C@@H]2N)[C@H](O)[C@@H](O)[C@H]1O | inactive |
